Hits are enriched below; roughly 20% of the tested compounds scored in any of these assays.
CHX counter – affects cycloheximide protein synthesis inhibition readout, counter-screen. cell reporter, cycloheximide protein synthesis inhibition counterscreen. AID 2314. max response, %. 12% of 300,000 active; in the data active = max response mostly above about 13%, no sharp cut-off; inactive = mostly below about 14%; note: read at 38.3 µM for the half of the compounds with a filed dose
HCMV antiviral – blocks human cytomegalovirus replication. activity change, negative = inhibition, % at 57.5 µM. 4.5% of 410,000 active. HFF cells, HCMV-luciferase reporter, 72 h; stronger effect = lower value; in the data active = activity change below about -60%; inconclusive = no clear call, values can overlap the other calls; inactive = above about -39%
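After 16 h attachment at 37C, HFF cells received test compound and HCMV-luciferase (1 PFU/cell); reporter luminescence read 72 h later, data normalized against buffer-only and known inhibitor Salinomycin.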
Shiga inhibitor – inhibitors of Shiga toxin in Vero cells | 9.2% of 290,000 active | inhibition, % at 38.7 µM | Vero cells, Shiga toxin protein synthesis inhibition reporter; in the data active = inhibition mostly above about 28%, no sharp cut-off; inactive = mostly below about 43%
Pf growth 48h – P. falciparum growth inhibition at 48 hours (one generation). P. falciparum luciferase growth in erythrocytes, 48 h. Potency, µM (doses to about 28.7 µM), actives largely listed as inhibitors. 5.9% of 310,000 active. AID 504832
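Erythrocytes infected with P. falciparum carrying an integrated firefly luciferase reporter (2% hematocrit, 0.1% parasitemia final) were exposed to compounds in RPMI 1640 with 0.5% Albumax at 37 C, 5% CO2. Growth inhibition was scored as reduced luminescence.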
Pf growth 96h – P. falciparum growth inhibition at 96 hour, primary screen for plastid delayed-death inhibitors. P. falciparum luciferase reporter growth, 96 h. Potency, µM (titrated, usually from 28.7 µM), most hits filed as inhibitors. 6.9% of 320,000 active
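Parasite growth measured via integrated firefly luciferase reporter in P. falciparum. Infected erythrocytes at 2% hematocrit, 0.05% parasitemia final were treated 96 hours at 37 C under 5% CO2, and luminescence was read.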
Of the large screens only hits and unclear results are named; the others gave an inactive call. Unless noted, calls come from the whole dose curve; as a rule, active = well fitted inhibition curve with a large enough effect; inconclusive = small, poorly fitted or top-dose-only effect, or another doubt; inactive = no such curve, though single readings can be large or run the other way.

N#C/C(=C/c1cccc([N+](=O)[O-])c1)C(=O)Nc1ccccc1O	CHX counter 13
CCn1c(=O)c(C(=O)CC#N)c(N)n(Cc2ccccc2)c1=O	HCMV antiviral inconclusive, Pf growth 96h inconclusive
CCCC(=O)O[C@]1(C(=O)CCl)[C@@H](C)C[C@H]2[C@@H]3CCC4=CC(=O)C=C[C@]4(C)[C@@]3(F)C(=O)C[C@@]21C	Pf growth 48h 1.7µM, Pf growth 96h 1.3µM
COC(=O)C1=CO[C@@H](O[C@@H]2O[C@H](CO)[C@@H](O)[C@H](O)[C@H]2O)C2C1C=C[C@@]2(O)CO (stereo not given in full)	none (no result: CHX counter, Shiga inhibitor, Pf growth 48h, Pf growth 96h)
COc1ccc(CNC(=O)C[C@H]2C(=O)N(c3ccccc3)C[C@@H]2Cc2ccccc2)cc1	Pf growth 96h inconclusive
O=C(NNC(=O)c1ccc(F)cc1)C(=O)N1CCCCC1	Pf growth 96h inconclusive
O=C(C1CC1)N1CCC(Oc2cccc(C(=O)N3CCCCC3CCO)c2)CC1 (stereo not given)	Pf growth 96h inconclusive
O=C(CSc1nc(NS(=O)(=O)c2ccccc2)cc(=O)[nH]1)Nc1ccc(Cl)cc1	Pf growth 96h inconclusive
O=C(NCc1ccco1)c1ccc(Cl)c(S(=O)(=O)N2CCCC2)c1	Pf growth 48h 9.3µM, Pf growth 96h 2.6µM (no result: CHX counter, Shiga inhibitor)
Cc1ccc(S(=O)(=O)Nc2cccc(C(=O)NCCCN3CCOCC3)c2)cc1F	HCMV antiviral inconclusive (no result: CHX counter, Shiga inhibitor)
COc1ccc(C(=O)Nc2nnc(-c3ccccc3)s2)cc1	none
COc1ccc(-c2csc(NC(=O)Cc3ccccc3F)n2)c(OC)c1	CHX counter 14, Pf growth 48h inconclusive, Pf growth 96h inconclusive
Clc1ccc(-c2nc(/C=N/N3CCOCC3)c3ccccn23)cc1	CHX counter 30 (no result: HCMV antiviral)
O=C(NN(c1ccccc1)c1ccccc1)c1ccccc1F	Pf growth 48h inconclusive, Pf growth 96h inconclusive
O=C(NC(=O)c1cccc(F)c1)OC[C@@H]1CCCN2CCCC[C@H]12	Pf growth 96h inconclusive
O=C(O)COn1c(-c2ccc(Cl)cc2)nc2ccc(Cl)cc21	Shiga inhibitor 87
O=C(COC(=O)/C=C/c1ccccc1[N+](=O)[O-])Nc1ccc(OCc2ccccc2)cc1	CHX counter 17, Shiga inhibitor 39
COC(=O)c1sc2cccc(F)c2c1S(=O)(=O)Nc1ccc(N(C)C)cc1	none (no result: CHX counter, Shiga inhibitor, Pf growth 48h, Pf growth 96h)
O=C(c1ccoc1)N1CCN(c2cc(-c3ccccc3)nc3cc(-c4ccccc4)nn23)CC1	HCMV antiviral -98 (no result: CHX counter, Shiga inhibitor, Pf growth 48h, Pf growth 96h)
c1ccc(CNc2ncnc3sc4c(c23)CCC4)nc1	none
COC(=O)C1=C(C)Nc2ccc(C)cc2S1	CHX counter 24, Pf growth 96h inconclusive (no result: Pf growth 48h)
C[C@@H]1CN([C@@H](C)CO)S(=O)(=O)c2ccc(Br)cc2O[C@H]1CN(C)C(=O)C1CCC1	none (no result: CHX counter, Shiga inhibitor, Pf growth 48h, Pf growth 96h)
CCc1nnc(NC(=O)CSc2nnc(C)c(=O)n2N)s1	none
CCCc1c(C(=O)N/N=C(\C)CCc2ccccc2)nnn1-c1nonc1N	none
CCOc1cccc2sc(NN)nc12	Pf growth 48h inconclusive, Pf growth 96h inconclusive
Cc1ccccc1NC(=O)Nc1ccc2c(c1)CCC2	CHX counter 28.3, Shiga inhibitor 103.5
COc1cccc(-n2c(=O)c3c4c(sc3n(Cc3ccc(F)cc3Cl)c2=O)CCCC4)c1	none (no result: CHX counter, Shiga inhibitor, Pf growth 48h, Pf growth 96h)
CCCCN(C)CCCNC(=O)c1cc(-c2ccc(Br)s2)nc2ccccc12	HCMV antiviral -68 (no result: CHX counter, Shiga inhibitor, Pf growth 48h, Pf growth 96h)
CCCNC(=O)c1onc(CSc2ccc(F)c(F)c2)c1C(=O)NCCC	none (no result: CHX counter, Shiga inhibitor, Pf growth 48h, Pf growth 96h)
CCc1cccc(C)c1NC(=S)N(Cc1cccnc1)Cc1ccco1	Pf growth 48h inconclusive, Pf growth 96h 12µM
CCc1nn(Cc2cc(C)ccc2C)c(=O)c2cc3cc(C)ccc3n12	none (no result: CHX counter, Shiga inhibitor, Pf growth 48h, Pf growth 96h)
CN1CCN(C(=S)c2ccc(OCC(=O)Nc3cccc(C(F)(F)F)c3)cc2)CC1	HCMV antiviral -63.1
CCOc1ncccc1C(=O)OCC(=O)Nc1ccc(-c2nc3ccc(C)cc3s2)cc1	CHX counter 76.1, Shiga inhibitor 127.5
O=C(Nc1ccccc1)c1ccc(-c2ccccc2)s1	CHX counter 39, Shiga inhibitor 100
C/C(CC(=O)Nc1ccc(Cl)c(C(F)(F)F)c1)=N\NC(=O)c1cnccn1	CHX counter 41.2, Shiga inhibitor 74.2, Pf growth 48h inconclusive
O=C(NCc1cccnc1)C1CCN(Cc2cc3ccccc3n2Cc2cccc(Cl)c2)CC1	none (no result: CHX counter, Shiga inhibitor, Pf growth 48h, Pf growth 96h)
Cn1c(C(=O)N2CCCC2)cc2c(=O)n(C)c3ccccc3c21	none (no result: Pf growth 48h)
COc1ccc(CN(Cc2cccnc2)C(=S)NCCc2ccccc2)cc1OC	Pf growth 48h inconclusive, Pf growth 96h 15µM
CC(=O)c1ccc(S(=O)(=O)N2CCCC2)cc1	CHX counter 43.0, Shiga inhibitor 81.8 (no result: Pf growth 96h)
O=C1C(C=Nc2ccc(F)cc2)=C(O)c2ccccc21	CHX counter 61.2, Shiga inhibitor 134.2, Pf growth 96h inconclusive
COc1ccc(C2C3C=CCC(c4cccc(/C=C/c5ccccc5)c4)C3C(=O)N2Cc2ccccc2)cc1Cl (stereo not given)	CHX counter 36.3, Shiga inhibitor 35.9 (no result: HCMV antiviral, Pf growth 48h, Pf growth 96h)
CC(=O)c1ccc(NC(=O)c2ccc3c(c2)N(Cc2cccc(Cl)c2)C(=O)c2ccccc2S3(=O)=O)cc1	none (no result: CHX counter, Shiga inhibitor, Pf growth 48h, Pf growth 96h)
O=C(NCc1ccc(Cl)cc1Cl)c1ccccn1	none
Fc1ccc(NC(=S)N2CCN(c3ccccn3)CC2)cc1Cl	none (no result: CHX counter, Shiga inhibitor, Pf growth 48h, Pf growth 96h)
COc1ccc(NS(=O)(=O)c2ccc(OC)c(NC(=O)CCC3CCCC3)c2)cc1	HCMV antiviral inconclusive
COc1ccc(-c2nnc(SCC3CCCO3)n2C)cc1 (stereo not given)	CHX counter 37.8
COc1ccc(S(=O)(=O)N2CCCCCC2)cc1NC(=O)c1c2c(nc3ccccc13)CCN(Cc1ccccc1)C2	Pf growth 48h 1.5µM, Pf growth 96h 1.5µM
Cc1noc(C)c1COc1ccc(C(=O)OCC(=O)NCCN2C(=O)CSC2=O)cc1	none
CCc1ccc2c(COC(=O)c3n[nH]c4ccccc34)cc(=O)oc2c1	CHX counter 46, Shiga inhibitor 94
O=C(COC(=O)c1ccccc1)c1ccc(Br)cc1	CHX counter 47.3, Shiga inhibitor 115.2
O=C(CN1C(=O)c2ccccc2S1(=O)=O)NCc1ccc2c(c1)OCO2	Pf growth 96h 9.28µM
CCOC(=O)c1c(S(=O)(=O)N2CCCC(C(=O)NCc3ccccc3Cl)C2)c(C)n(C)c1C (stereo not given)	none (no result: CHX counter, Shiga inhibitor, Pf growth 48h, Pf growth 96h)
COc1ccc(NC(=O)CN2CCN(C(C)=O)CC2)cc1S(=O)(=O)N1CCOCC1	none (no result: CHX counter, Shiga inhibitor, Pf growth 48h, Pf growth 96h)
O=C(Cc1ccccc1F)Nc1ccc(SC(F)F)cc1	CHX counter 91, Shiga inhibitor 57
CC(=O)NC(=O)COC(=O)/C=C/c1c(C)nn(Cc2c(Cl)cccc2Cl)c1Cl	Pf growth 48h inconclusive (no result: Pf growth 96h)
